The panel holds about 83,000 compounds, 20% with a hit somewhere; the sample as a whole holds those more often.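 Activity criterion: percent growth below 10, measured after cells in 96-well plates were exposed to a single compound concentration for 48 hours.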 Active and inactive are the calls of the source.

The test system of one assay is NCI-H322M lung. The assay can be described thus: NCI-60 one-dose screen, 48 h (100 = growth as untreated, 0 = no growth, -100 = all killed). The following applies: 10 µM unless noted.
In the case of `O=C1COCCN1c1ccc(NCc2cn(C(=O)c3ccc(Cl)cc3)c3ccccc23)cc1`, the growth is 95.1% (inactive).

In the case of `COc1ccc(-c2cnc3ccccc3n2)cc1`, the growth is 95.2% (inactive).

On to `CCOC(=O)C1=C(N)Oc2c(sc3c(C)cccc23)C1c1ccc(OC)cc1` (stereo unspecified), for which the growth is 50.9% (inactive).

Regarding `FC(F)(F)c1cc(Nc2ccc3c(OCCCN4CCOCC4)cccc3n2)ccc1Cl`, the growth was 51.5% (inactive).

Regarding `COc1cc(C(=O)c2cc(C)c3[nH]c4ccc(O)cc4c3c2C)cc(OC)c1OC`, the growth is 33.7% (inactive).

With `Cc1ccc(C(=O)N/N=C/c2cccc(Oc3ccccc3)c2)cn1`, the growth is 82.3% (inactive).

With `CC(=O)CC(c1cccs1)c1c(-c2ccccc2)[nH]c2ccccc12` (stereo unspecified), the growth was 91.4% (inactive).

As for `NC(=O)C1(Nc2ccc(Br)cc2)CCCC1`, the growth was 107% (inactive).

`COc1ccc(-c2c(C(=O)NS(C)(=O)=O)n(Cc3cccc(C(F)(F)F)c3)c3ccccc23)cc1`: the growth was 94.5% (inactive).

With `O=C1NC(=O)C(c2ccccc2)(c2ccccc2)N1Cc1cn(-c2c3ccccc3nc3ccccc23)nn1`, the growth is 92.9% (inactive).

On to `CCCCn1c(-c2ccc(C(=O)O/N=C(\N)c3ccc(OC)cc3)cc2)nc(-c2ccccc2)c1-c1ccccc1`, for which the growth is 62.3% (inactive).

Consider `COc1cc(Nc2nc(NCCN)nc3cc[nH]c(=O)c23)cc(OC)c1`, for which the growth is 83% (inactive).

For `COc1ccc(-c2[nH]c3ccc(OC)cc3c2/C=C(\C#N)S(=O)(=O)c2ccccc2)cc1`, the growth was 53.5% (inactive).

As to `COc1ccc(C2=Nn3c(nnc3-c3cc(Cl)cc(Cl)c3Cl)SC2)cc1`, the growth was 36.4% (inactive).

`COc1ccc(C(=S)N2CCN(c3cccc(C)c3)CC2)cc1OC`: the growth is 99.7% (inactive).

For `COc1cc(CCCO)c(OC)c(OC)c1OC`, the growth was 96.1% (inactive).

Turning to `O=C(Nc1nc2ccc(F)cc2s1)c1cccnc1Nc1ccc(Cl)cc1Cl`, the growth was 3.83% (active).

`Cc1cccc2c3c(sc12)C(c1ccc(F)cc1)C(C#N)=C(N)O3` (stereo unspecified): the growth is 46.4% (inactive).

For the compound `BrCCCc1n(Cc2ccc3ccccc3c2)c2ccccc2[n+]1Cc1ccc2ccccc2c1`, the growth is 11.9% (inactive).

`CCOC(=O)Cn1c(C)c(/C=N/NC(=O)c2cc3c(ccc4ccccc43)o2)c2ccccc21`: the growth is 41.5% (inactive).

As for `CCOC(=O)c1sc2ncc(-c3ccc(OC)cc3)n2c1C`, the growth is 97.3% (inactive).

Consider `O=c1c2cccc(F)c2sc2c(NCCCNCCO)nc3ccccc3c12`, for which the growth was 44% (inactive).

With `CNCCCNc1nc2ccccc2c2c(=O)c3cc(F)ccc3sc12`, the growth was 55.9% (inactive).

For the compound `CC(=O)OC[C@H]1OC(Sc2sc(C(=O)c3ccc(Cl)cc3)c(N)c2-c2nc3ccccc3s2)[C@H](OC(C)=O)[C@@H](OC(C)=O)[C@@H]1OC(C)=O` (stereo partly specified), the growth was 93.9% (inactive).

With `OC(c1ccccc1)C(NC(Cc1ccccc1)c1ccccc1)c1ccccc1` (stereo unspecified), the growth was 93.2% (inactive).

In the case of `CCOC(=O)c1cn2ncnc(Oc3ccc(NC(=O)NCCN(C)C)c(Cl)c3)c2c1C`, the growth was 90.5% (inactive).

Regarding `Cc1nc2ccccc2c(/C=C/c2ccccc2)c1C(=O)/C=C/c1ccc(C(F)(F)F)cc1`, the growth is 2.79% (active).

Consider `Cc1[nH]c(C(=O)Nc2ccc(C(=O)NCCN)cc2OC(C)C)c(Cl)c1Cl`, for which the growth is 53.3% (inactive).

Turning to `CN1CCN(c2ccc(-c3cnc4c(-c5csc6ccccc56)cnn4c3)cc2)CC1`, the growth was 10.2% (inactive).

Consider `c1ccc(-c2nc3sc(-c4ccccc4)cn3n2)cc1`, for which the growth is 88.2% (inactive).

Turning to `COc1c(B(O)O)cc(F)cc1-c1nc2ccc3[nH]ncc3c2c2c1CCCC2`, the growth is 14.2% (inactive).

As for `CNCCCC12CCC(c3ccccc31)c1ccccc12`, the growth was 92% (inactive).

On to `C=C1C(=O)O[C@H]2[C@H]1CC/C(COC(=O)C(C)c1ccc(CC(C)C)cc1)=C\CC[C@@]1(C)O[C@@H]21` (stereo partly specified), for which the growth was 97.9% (inactive).

Consider `CC1=C(C)C(=O)C(Nc2cccc(C(=O)OC(C)(C)C)c2)=C(Br)C1=O`, for which the growth is 91.1% (inactive).

Take `COc1ccc(C2CC(c3ccc(Nc4ccnc5cc(Cl)ccc45)cc3)=NN2C=O)cc1` (stereo unspecified): the growth was 103% (inactive).

Regarding `Cc1nc(NC(=O)COc2ccc(/C=C3\Cc4ccc(Cl)cc4C3=O)cc2)sc1C`, the growth was 183% (inactive).

With `Cc1ccc2c(-c3cc(-c4ccccc4)nc(N)c3C#N)cc(=O)oc2c1`, the growth is 96.6% (inactive).

As for `CN(C)c1ccc(/C=N\Nc2cc(=O)[nH]c3ccc(Cl)cc23)cc1`, the growth is 99.2% (inactive).

The subject of the next assay is HOP-62 NSCLC. Described as above. As to conditions: 10 µM unless noted.
For `O=C1COCCN1c1ccc(NCc2cn(C(=O)c3ccc(Cl)cc3)c3ccccc23)cc1`, the growth was 60.2% (inactive).

Turning to `COc1ccc(-c2cnc3ccccc3n2)cc1`, the growth was 87.9% (inactive).

For the compound `CCOC(=O)C1=C(N)Oc2c(sc3c(C)cccc23)C1c1ccc(OC)cc1` (stereo unspecified), the growth is 34.4% (inactive).

In the case of `FC(F)(F)c1cc(Nc2ccc3c(OCCCN4CCOCC4)cccc3n2)ccc1Cl`, the growth was 51.2% (inactive).

`COc1cc(C(=O)c2cc(C)c3[nH]c4ccc(O)cc4c3c2C)cc(OC)c1OC`: the growth is 40.1% (inactive).

With `Cc1ccc(C(=O)N/N=C/c2cccc(Oc3ccccc3)c2)cn1`, the growth is 71.6% (inactive).

For `CC(=O)CC(c1cccs1)c1c(-c2ccccc2)[nH]c2ccccc12` (stereo unspecified), the growth was 89.5% (inactive).

As to `NC(=O)C1(Nc2ccc(Br)cc2)CCCC1`, the growth was 103% (inactive).

Take `COc1ccc(-c2c(C(=O)NS(C)(=O)=O)n(Cc3cccc(C(F)(F)F)c3)c3ccccc23)cc1`: the growth is 89.4% (inactive).

As to `O=C1NC(=O)C(c2ccccc2)(c2ccccc2)N1Cc1cn(-c2c3ccccc3nc3ccccc23)nn1`, the growth was 87.5% (inactive).

Consider `CCCCn1c(-c2ccc(C(=O)O/N=C(\N)c3ccc(OC)cc3)cc2)nc(-c2ccccc2)c1-c1ccccc1`, for which the growth was 11.7% (inactive).

Turning to `COc1cc(Nc2nc(NCCN)nc3cc[nH]c(=O)c23)cc(OC)c1`, the growth is 97.8% (inactive).

As for `COc1ccc(-c2[nH]c3ccc(OC)cc3c2/C=C(\C#N)S(=O)(=O)c2ccccc2)cc1`, the growth is 69.1% (inactive).

Take `COc1ccc(C2=Nn3c(nnc3-c3cc(Cl)cc(Cl)c3Cl)SC2)cc1`: the growth was -2.41% (active).

In the case of `COc1ccc(C(=S)N2CCN(c3cccc(C)c3)CC2)cc1OC`, the growth was 90.6% (inactive).

As to `COc1cc(CCCO)c(OC)c(OC)c1OC`, the growth is 111% (inactive).

With `O=C(Nc1nc2ccc(F)cc2s1)c1cccnc1Nc1ccc(Cl)cc1Cl`, the growth was 63.5% (inactive).

As for `Cc1cccc2c3c(sc12)C(c1ccc(F)cc1)C(C#N)=C(N)O3` (stereo unspecified), the growth was 33.2% (inactive).

Turning to `BrCCCc1n(Cc2ccc3ccccc3c2)c2ccccc2[n+]1Cc1ccc2ccccc2c1`, the growth was -65.7% (active).

`CCOC(=O)Cn1c(C)c(/C=N/NC(=O)c2cc3c(ccc4ccccc43)o2)c2ccccc21`: the growth is 26.5% (inactive).

`CCOC(=O)c1sc2ncc(-c3ccc(OC)cc3)n2c1C`: the growth was 91.4% (inactive).

As to `O=c1c2cccc(F)c2sc2c(NCCCNCCO)nc3ccccc3c12`, the growth was 45.3% (inactive).

With `CNCCCNc1nc2ccccc2c2c(=O)c3cc(F)ccc3sc12`, the growth is 47.9% (inactive).

For the compound `CC(=O)OC[C@H]1OC(Sc2sc(C(=O)c3ccc(Cl)cc3)c(N)c2-c2nc3ccccc3s2)[C@H](OC(C)=O)[C@@H](OC(C)=O)[C@@H]1OC(C)=O` (stereo partly specified), the growth is 90.3% (inactive).

On to `OC(c1ccccc1)C(NC(Cc1ccccc1)c1ccccc1)c1ccccc1` (stereo unspecified), for which the growth is 88% (inactive).

Regarding `CCOC(=O)c1cn2ncnc(Oc3ccc(NC(=O)NCCN(C)C)c(Cl)c3)c2c1C`, the growth was 95.3% (inactive).

Consider `Cc1nc2ccccc2c(/C=C/c2ccccc2)c1C(=O)/C=C/c1ccc(C(F)(F)F)cc1`, for which the growth was -21.9% (active).

As for `Cc1[nH]c(C(=O)Nc2ccc(C(=O)NCCN)cc2OC(C)C)c(Cl)c1Cl`, the growth is 59.9% (inactive).

`CN1CCN(c2ccc(-c3cnc4c(-c5csc6ccccc56)cnn4c3)cc2)CC1`: the growth is -35.2% (active).

Regarding `c1ccc(-c2nc3sc(-c4ccccc4)cn3n2)cc1`, the growth was 66.7% (inactive).

On to `COc1c(B(O)O)cc(F)cc1-c1nc2ccc3[nH]ncc3c2c2c1CCCC2`, for which the growth is 16.1% (inactive).

On to `CNCCCC12CCC(c3ccccc31)c1ccccc12`, for which the growth is 82.9% (inactive).

On to `C=C1C(=O)O[C@H]2[C@H]1CC/C(COC(=O)C(C)c1ccc(CC(C)C)cc1)=C\CC[C@@]1(C)O[C@@H]21` (stereo partly specified), for which the growth was 84.7% (inactive).

`CC1=C(C)C(=O)C(Nc2cccc(C(=O)OC(C)(C)C)c2)=C(Br)C1=O`: the growth was 92.6% (inactive).

In the case of `COc1ccc(C2CC(c3ccc(Nc4ccnc5cc(Cl)ccc45)cc3)=NN2C=O)cc1` (stereo unspecified), the growth was 90.7% (inactive).

With `Cc1nc(NC(=O)COc2ccc(/C=C3\Cc4ccc(Cl)cc4C3=O)cc2)sc1C`, the growth was 102% (inactive).

For the compound `Cc1ccc2c(-c3cc(-c4ccccc4)nc(N)c3C#N)cc(=O)oc2c1`, the growth was 88.3% (inactive).

Take `CN(C)c1ccc(/C=N\Nc2cc(=O)[nH]c3ccc(Cl)cc23)cc1`: the growth was 91.8% (inactive).

The record behind these values is PubChem BioAssay (NCI).
